Here are results for 24 molecules from PubChem BioAssay (NCATS).

Inconclusive results are not listed. A call without a number means that no potency is given here. The source made the active and inactive calls. Calls follow the shape of the dose curve; as a rule, active = well fitted inhibition curve with a large enough effect; inconclusive = small, poorly fitted or top-dose-only effect; inactive = flat fitted curve, though single readings scatter.
Potency is read from the fitted curve at half-maximal effect.

For one assay, the system named is PC15. In words: qHTS profiling for inhibitors of Plasmodium falciparum proliferation (AID 504749). Also: nearly all actives have a fitted effect of over 60% in size. The following applies: P. falciparum in erythrocytes, SYBR Green DNA, 72 h; series mostly up to 28.7 µM. In short, it runs like this: (§1)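 Each compound contacts P. falciparum-infected red blood cells for 72 h at 37 C; lysis buffer (Tris, EDTA, saponin, Triton X, SYBR Green I) is added and fluorescence measured next morning; values normalized to controls.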
(qHTS replaces the single test concentration by a dilution series.)
`COC(=O)[C@H]1[C@H]2C[C@@H]3c4[nH]c5cc(OC)ccc5c4CCN3C[C@H]2C[C@@H](OC(=O)c2cc(OC)c(OC)c(OC)c2)[C@@H]1OC`: the Potency was 11.2 µM (active).
Regarding `OCCN1CCN(CCCN2c3ccccc3C=Cc3ccccc32)CC1`, the Potency was 2.24 µM (active).
Same read-out and setting: the entry for `C[C@]12CCC(=O)C=C1CC[C@@H]1[C@@H]2CC[C@@]2(C)[C@H]1CC[C@]2(O)C(=O)CO` is “inactive”; for `CCCC(C(=O)OCCN(CC)CC)(c1ccccc1)c1ccccc1` it is 10 µM (active).
Take `CCn1ccnc1CC1COc2ccccc2O1` (stereo unspecified): the Potency result is “inactive”.
The same measure, in the same setting: as for `CN1CCN(C2=Nc3ccccc3Oc3ccc(Cl)cc32)CC1`, the entry is “inactive”; as for `c1cnc(N2CCN(Cc3ccc4c(c3)OCO4)CC2)nc1`, “inactive”.
On the same count and under the same terms, the entry for `OC(CCN1CCCCC1)(c1ccccc1)C1CCCCC1` (stereo unspecified) is “inactive”; for `CN(C)CCCN1c2ccccc2Sc2ccccc21` it is 2 µM (active).
Same read-out and setting: as for `CCCN1C[C@H](CSC)C[C@@H]2c3cccc4[nH]cc(c34)C[C@H]21`, the entry is “inactive”.
On to `CCN(CC)CCCN(c1ccccc1)C1Cc2ccccc2C1`, for which the Potency is 4.47 µM (active).
Same read-out and setting: as for `CC(=O)[C@]1(O)Cc2c(O)c3c(c(O)c2[C@@H](O[C@H]2C[C@H](N)[C@H](O)[C@H](C)O2)C1)C(=O)c1ccccc1C3=O`, the figure is 8.91 µM (active); as for `CC(=O)[C@@]1(O)CC[C@H]2[C@@H]3CCC4=CC(=O)CC[C@]4(C)[C@H]3CC[C@@]21C`, “inactive”; as for `O=c1[nH]c(=O)n([C@H]2C[C@H](O)[C@@H](CO)O2)cc1Br`, “inactive”.
`COc1ccc(CCN(C)CCCC(C#N)(c2cc(OC)c(OC)c(OC)c2)C(C)C)cc1OC` (stereo unspecified): the Potency result is “inactive”.
As to `C[n+]1cc2c3c(ccc2c2ccc4cc5c(cc4c21)OCO5)OCO3`, the Potency entry was “inactive”.
On to `Nc1nc(N)c2nc(-c3ccccc3)c(N)nc2n1`, for which the Potency entry was “inactive”.
For the molecule `COc1ccc(CN(CCN(C)C)c2ccccn2)cc1`, the Potency result is “inactive”.
On to `CC(N=C(NC#N)Nc1ccncc1)C(C)(C)C` (stereo unspecified), for which the Potency entry is “inactive”.
On the same count and under the same terms, the entry for `CCCCNc1c(C(=O)OCC)c(C)nc2c1cnn2CC` is “inactive”; for `CN(C)CC/C=C1\c2ccccc2COc2ccccc21` it is “inactive”.

In another assay the test system is PC26. Described as above. The following applies: P. falciparum in erythrocytes, SYBR Green DNA, 72 h; series mostly up to 28.7 µM. In short, it runs like this:
as §1
Take `COC(=O)[C@H]1[C@H]2C[C@@H]3c4[nH]c5cc(OC)ccc5c4CCN3C[C@H]2C[C@@H](OC(=O)c2cc(OC)c(OC)c(OC)c2)[C@@H]1OC`: the Potency was 2.13 µM (active).
On the same count and under the same terms, as for `OCCN1CCN(CCCN2c3ccccc3C=Cc3ccccc32)CC1`, the figure is 4.78 µM (active).
On the same count and under the same terms, the figure for `CCCC(C(=O)OCCN(CC)CC)(c1ccccc1)c1ccccc1` is 12 µM (active).
Same read-out and setting: the entry for `CCn1ccnc1CC1COc2ccccc2O1` (stereo unspecified) is “inactive”; for `c1cnc(N2CCN(Cc3ccc4c(c3)OCO4)CC2)nc1` it is “inactive”; for `CCN(CC)CCCN(c1ccccc1)C1Cc2ccccc2C1` it is 7.57 µM (active).
On to `CC(=O)[C@@]1(O)CC[C@H]2[C@@H]3CCC4=CC(=O)CC[C@]4(C)[C@H]3CC[C@@]21C`, for which the Potency entry was “inactive”.
In the case of `O=c1[nH]c(=O)n([C@H]2C[C@H](O)[C@@H](CO)O2)cc1Br`, the Potency entry is “inactive”.
Still for that read-out and setting: the entry for `Nc1nc(N)c2nc(-c3ccccc3)c(N)nc2n1` is “inactive”.
For the molecule `COc1ccc(CN(CCN(C)C)c2ccccn2)cc1`, the Potency entry was “inactive”.
As to `CC(N=C(NC#N)Nc1ccncc1)C(C)(C)C` (stereo unspecified), the Potency result is “inactive”.
Same read-out and setting: as for `CCCCNc1c(C(=O)OCC)c(C)nc2c1cnn2CC`, the entry is “inactive”; as for `CCCCCCCC/C=C\CCCCCCCC(=O)NCc1ccc(O)c(OC)c1`, “inactive”; as for `CN1C[C@H](C(=O)N[C@]2(C)O[C@@]3(O)[C@@H]4CCCN4C(=O)[C@H](Cc4ccccc4)N3C2=O)C[C@@H]2c3cccc4[nH]cc(c34)C[C@H]21`, 1.2 µM (active).
On to `NC(N)=NC(=O)Cc1c(Cl)cccc1Cl`, for which the Potency is 7.57 µM (active).
